Reference: PubChem BioAssay (EPA / NIEHS)
The source holds several records for some structures; these can differ, active in one and inactive in another. Calls of active or inactive are those of the source. Rule for the calls: active = hit-call score of the fitted dose curve at least 0.9, where 1 is the maximum; inactive = score below 0.9.

What follows are molecules tested on TIMP metallopeptidase inhibitor 1 (TIMP1), TIMP1 (gene 7076) (assay: BSK_MyoF_TIMP1: BioMAP Diversity Plus: MyoF Assay for TIMP metallopeptidase inhibitor 1 (TIMP1) Biomarker Activity (AID 2284269)). Conditions: primary human lung fibroblasts.
Procedure: BSK_MyoF is a cell-based, multiplexed-readout assay that uses lung fibroblasts, […], with measurements taken at 24 hours after chemical dosing in a microplate: 96-well plate.BSK_MyoF_TIMP1 is an assay component measured in the BSK_MyoF assay. It measures TIMP-1 antibody related to regulation of gene expression using ELISA technology.Data from the assay component BSK_MyoF_TIMP1 was analyzed at the endpoint, BSK_MyoF_TIMP1, in the positive analysis fitting direction relative to DMSO as the negative control and baseline of activity. Using a type of binding reporter, gain or loss-of-signal activity can be used to understand protein changes. To generalize the intended target to other relatable targets, this assay endpoint is annotated to the 'protease' intended target family, where the subfamily is 'matrix metalloproteinase'.
The levels of cell surface (or secreted, indicated by the prefix "s") biomarker endpoints were measured by ELISA. Overt cytotoxicity to cells in confluent adherent cultures (all systems other than the BT system) was assessed by measuring total protein levels using sulforhodamine B (SRB) staining in parallel cultures at the time of biomarker measurements, indicated as SRB endpoints. For proliferation assays for adherent cell types, individual cell types are cultured at sub-confluence and relative cell numbers quantified by SRB staining at time points optimized for each system (48 h: 3C and CASM3C systems; 72 h: BT and HDF3CGF systems; 96 h: SAg system). SRB was performed by staining cells with 0.1% SRB after fixation with 10% TCA and reading wells at 560 nm.Viability and proliferation of PBMC (T cells) was quantified by Alamar Blue reduction for the SAg and BT systems. For PBMC viability (referred to as PBMC Cytotoxicity within the assay endpoint names), cells were plated (75,000/well in a 96-well plate) and then chemical samples added for 1 h before addition of activators, SEB and TSST-1 (20 ng/mL final concentration each). Cells were incubated for 90 h. Then, Alamar Blue (20 uL/well) (Invitrogen, Cat DAL1100) was added for 6 h, and the plates were read with a fluorescence microplate reader at 546/580 nm (excitation/emission). For PBMC proliferation, cells were plated and activated as above but incubated for only 16 h prior to addition of Alamar Blue. Plates were read after 6 h.
For `O=C(C(=O)c1ccccc1)c1ccccc1`, the outcome was “inactive”. With `CCCCCCC(O)CCCCCCCCCCC(=O)OC` (stereo unspecified) the outcome was “inactive”. `CC[N+](CC)(CC(=O)Nc1c(C)cccc1C)Cc1ccccc1` was tested, and the outcome was “inactive”. In the case of `Oc1cccc2ccccc12`, the outcome is reported as “inactive”. `OC(C(F)(F)F)(C(F)(F)F)C(O)(C(F)(F)F)C(F)(F)F` was tested, and the outcome was “inactive” and the AC50 was 45.6 µM (active). `COC(=O)/C=C\C(=O)OC` was tested, and the outcome was “inactive”. In the case of `Cc1cccnc1`, the outcome is reported as “inactive”. With `CN(C)c1ccc(C(c2ccccc2)c2ccc(N(C)C)cc2)cc1` the outcome was “inactive”. With `CC(C)CC(=O)CC(C)CC(C)C` (stereo unspecified) the outcome was “inactive”. With `Sc1nc2ccccc2s1` the outcome was “inactive”. `CN(C)CCC(c1ccc(Cl)cc1)c1ccccn1` (stereo unspecified) was tested, and the outcome was “inactive”. For `Cc1cc(-n2nc3ccc(Cl)cc3n2)c(O)c(C(C)(C)C)c1`, the outcome was “inactive”. With `CCCCCCCCCCCCCCCCCC[N+](C)(C)C` the AC50 was 8.13 µM (active). `CCCCCCCCCCC1CO1` (stereo unspecified) was tested, and the AC50 was 32.3 µM (active). In the case of `CCCCCCCCCC/C=C/C1CC(=O)OC1=O` (stereo unspecified), the outcome is reported as “inactive”.
